Source: PubChem (National Center for Advancing Translational Sciences (NCATS))
This is a sample that favours compounds with a hit; in the whole collection about 2.5% have one here.
POLK inh = DNA polymerase kappa (human) inhibition; Q9UBT6; purified Pol kappa, fluorescent DNA synthesis assay, 10 min; Potency, µM (top dose mostly 107 µM), without a hit: at the top dose activity, negative = inhibition, hits mostly inhibitors; actives 0.53% (n = 400,000); further: on the % scale 0 is the no-effect control and ±100 the full control effect
Target sequence (Q9UBT6 whole entry, looked up): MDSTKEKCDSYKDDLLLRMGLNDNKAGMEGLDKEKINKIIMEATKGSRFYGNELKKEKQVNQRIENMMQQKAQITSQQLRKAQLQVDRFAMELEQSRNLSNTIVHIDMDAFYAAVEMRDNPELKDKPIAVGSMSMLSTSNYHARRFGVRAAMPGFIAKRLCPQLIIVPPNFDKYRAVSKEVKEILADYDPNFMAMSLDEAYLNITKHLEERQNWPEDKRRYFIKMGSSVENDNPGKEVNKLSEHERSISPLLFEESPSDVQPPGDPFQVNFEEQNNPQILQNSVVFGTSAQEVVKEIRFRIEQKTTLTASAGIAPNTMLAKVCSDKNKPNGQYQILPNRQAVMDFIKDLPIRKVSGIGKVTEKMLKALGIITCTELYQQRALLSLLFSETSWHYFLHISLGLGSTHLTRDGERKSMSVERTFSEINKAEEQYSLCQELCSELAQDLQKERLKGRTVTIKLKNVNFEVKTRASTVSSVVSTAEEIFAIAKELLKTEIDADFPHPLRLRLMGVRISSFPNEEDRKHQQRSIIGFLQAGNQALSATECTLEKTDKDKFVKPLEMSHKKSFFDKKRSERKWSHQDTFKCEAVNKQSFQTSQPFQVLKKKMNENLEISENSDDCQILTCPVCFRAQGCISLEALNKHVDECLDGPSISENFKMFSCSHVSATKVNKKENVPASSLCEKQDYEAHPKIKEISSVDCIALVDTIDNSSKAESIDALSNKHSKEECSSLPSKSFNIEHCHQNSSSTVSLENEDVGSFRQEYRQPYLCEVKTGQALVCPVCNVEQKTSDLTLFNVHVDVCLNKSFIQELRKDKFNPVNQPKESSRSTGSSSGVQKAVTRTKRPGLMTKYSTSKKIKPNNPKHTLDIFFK
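Fluorescent qHTS in 1536-well format: enzyme (10 nM) and compound sat 15 min at room temperature before 50 nM substrate (final) was added. Signal taken at 0 and 10 min; no-enzyme buffer wells were negative controls.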
Pol beta inh = inhibitors of human DNA polymerase beta. Pol beta primer extension/strand displacement, fluorescence kinetic. P06746. actives 1.3% (n = 340,000). AID 485314. Potency, µM (top dose mostly 114 µM), for inactives: top-dose activity change, negative = inhibition, most hits filed as inhibitors; further: on the % scale 0 is the no-effect control and ±100 the full control effect
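Pol beta (10 nM) was preincubated with compound for 15 min at room temperature. The reaction was then started with 50 nM substrate and read immediately and after a further 10 min at room temperature.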
POLH inh = DNA polymerase eta (human) inhibition | Q9Y253 | recombinant Pol eta, fluorescent DNA replication assay | Potency, µM (doses to about 114 µM), inactives show top-dose activity change, negative = inhibition, hits mostly inhibitors | actives 1.2% (n = 390,000) | AID 588591; further: on the % scale 0 is the no-effect control and ±100 the full control effect
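Fluorescent replication assay: 50 nM final substrate added after a 15 min room-temperature compound preincubation with 10 nM enzyme. Signal taken at 0 min and again at 10 min.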
L3MBTL1 block = blocks human L3MBTL1. AlphaScreen L3MBTL1–H3K9me1 peptide binding. Q9Y468. actives 0.66% (n = 230,000). Potency, µM (doses to about 57.1 µM), for the others: at the top dose activity, negative = inhibition, most hits filed as inhibitors; further: on the % scale 0 is the no-effect control and ±100 the full control effect; nearly all actives have a fitted effect of over 60% in size
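Read-out is AlphaScreen signal from streptavidin donor and nickel chelate acceptor beads (10 ug/mL final each) bridging L3MBTL1 (50 nM) and biotinylated K9-monomethylated H3(1-15) peptide (75 nM), after 30 min compound exposure at room temperature.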
APEX1 inh = APE1 (human) endonuclease inhibition; P27695; recombinant APE1, TAMRA/BHQ-2 abasic DNA cleavage fluorescence; Potency, µM (top dose mostly 65.8 µM), without a hit: top-dose activity change, negative = inhibition, hits mostly inhibitors; actives 0.35% (n = 350,000); AID 2517;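 further: plate controls were vehicle for no effect and reference inhibitor for full effect; nearly all actives have a fitted effect of over 55% in size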
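Activity was derived from the fluorescence gain between first and third kinetic reads (60 s intervals, ex 525/em 598 nm) after 50 nM THF-abasic TAMRA/BHQ-2 duplex was added to 0.75 nM APE1 preincubated 15 min with compound.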
POLI inh = blocks human DNA polymerase iota activity | Q9UNA4 | Pol iota fluorescent replication assay, 10 min | Potency, µM (doses to about 115 µM), without a hit: at the highest dose activity, negative = inhibition, hits mostly inhibitors | actives 1% (n = 390,000) | AID 588590
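Pol iota at 10 nM preincubated 15 min with compounds at room temperature; reaction started with fluorescent substrate, 50 nM final. Fluorescence read kinetically at 0 and 10 min; buffer-only wells as negative control.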
Active calls of the source: *; ? = inconclusive; / = not tested or not shown; [ ] = another dose, or the depositor's remark. The call rests on the fitted dose curve; in most records, active means well fitted curve in the direction sought with a large enough effect; inconclusive means small, poorly fitted or top-dose-only effect, or another doubt; inactive means no such curve, though single readings can be large; an effect the other way counts as inactive or inconclusive. Potency means the concentration at half of the fitted maximal effect.

SMILES | POLK inh | Pol beta inh | POLH inh | L3MBTL1 block | APEX1 inh | POLI inh
COC(=O)c1scc(-c2ccc(C)cc2)c1S(=O)(=O)N1CCN(c2ccc(C)cc2C)CC1 | -14.3% | -26.3% | -8.3% | / | / | -2.0%
CCc1nnc(NC(=O)CSc2nc3[nH]c(=O)cc(O)c3s2)s1 | ? | / | ? | -7.2% | 6.0% | ?
CC(C)Cc1oc(C(=O)O)cc1CN1CCOCC1 | -2.9% | 89.1µM* | -2.1% | 1.3% | 13.1% | 19.9%
C[n+]1ccc(/C=C/c2ccc(Br)cc2)cc1 | 89.1µM* | -31.5% | -24.6% | 1.6% | 0.1% | ?
O=C(COC(=O)/C=C/c1ccco1)NCCN1C(=O)CSC1=O | -19.8% | / | 50.1µM* | / | / | -16.0%
Cc1cccc(N=C2NC(=O)/C(=C\c3cccs3)S2)c1 | -5.9% | 7.7% | ? | 0.3% | 6.8% | -17.9%
COC(=O)c1sc(NC(=S)NNC(=O)c2c(Br)c(C)nn2C)c(C(=O)OC)c1C | -35.5% | 22.4µM* | 50.1µM* | / | -25.0% | ?
COC(=O)c1cccc(NC(=O)/C=C/c2ccc([N+](=O)[O-])cc2)c1 | -8.6% | 22.8% | -14.9% | 2.4% | 14.3% | 131.1%
COc1cccc(C2CC(=O)Nc3cc4c(cc32)OCCO4)c1OC (configuration not stated) | 0.9% | 3.9% | -14.2% | / | / | -2.0%
O=C1C2C(C(=O)N1/N=C/c1ccc([N+](=O)[O-])o1)C1C=CC2C12CC2 (configuration not stated) | -5.1% | 17.2% | ? | -13.1% | -1.1% | -13.4%
CC[C@]12c3[nH]c4cc(-c5ccco5)ccc4c3CCN1C(=O)[C@@H](CC(=O)NCc1ccco1)C[C@@H]2C(=O)N1CCN(C(=O)c2ccco2)CC1 | -11.6% | / | -9.3% | 35.5µM* | -6.2% | 50.1µM*
O=C(Cc1cccc(C(F)(F)F)c1)OCN1C(=O)c2ccccc2C1=O | -1.7% | -13.4% | -23.3% | / | -11.7% | 132.7%
COc1ccc(-c2noc(-c3ccccc3OCC(=O)Nc3ccc(C(C)=O)cc3)n2)cc1 | 7.2% | 14.7% | -8.8% | / | / | 14.0%
C(=C\c1ccnc2ccccc12)/c1cccnc1 | 2.5% | / | / | / | / | 0.7%
COc1cccc(/C=C2\SC(=S)N(CCCC(=O)Nc3ccc(C(=O)O)cc3)C2=O)c1 | -8.2% | 20.2% | ? | / | 5.2% | -25.1%
CCOc1ccc(NC2=CC(=O)C(=O)c3ccccc32)cc1 | -3.6% | / | 39.8µM* | / | / | 35.5µM*
CCc1nn2c(=O)cc(COC(=O)c3cccc(NC(=O)c4cccs4)c3)nc2s1 | -2.1%[60.1 µM] | 1.0% | -11.8% | / | / | 89.1µM*
O=C(CCSCc1ccccc1Cl)NCc1ccco1 | -16.2% | 18.6% | 7.1% | / | -1.7% | 104.1%
Cc1ccc(NC(=O)CN2C(=O)CSc3ccc(S(=O)(=O)N4CCCC4)cc32)cc1F | 2.3% | 5.8% | -20.4% | / | / | 11.8%
Cc1ccc(CNS(=O)(=O)c2cc3[nH]c(=O)c(=O)[nH]c3cc2C)cc1 | -4.3% | 3.7% | -9.2% | / | / | 4.1%
Cc1ccc(-c2csc(NC(=O)c3ccc(C)o3)n2)cc1 | -22.9% | -29.0% | -20.8% | -1.5% | -0.5% | 13.0%
N=C(N)c1ccc2cc(OC(=O)c3ccc(N=C(N)N)cc3)ccc2c1 | 3.2%[60.1 µM] | / | / | / | -5.6% | /
CCCC[C@@H]1C[C@H]1[C@@H](NC(=O)c1ccco1)c1ccc(C(=O)OC)cc1 | -17.6% | / | 31.6µM* | / | / | 11.9%
Cc1nc(NC(=O)COC(=O)/C=C/c2ccco2)c(Cl)cc1Cl | 70.8µM* | / | 28.2µM* | -14.6% | 3.0% | 31.6µM*
CC(=O)Nc1ccc2c(c1)Cc1ccc(Cl)cc1-2 | -10.6% | / | -21.1% | / | / | 79.4µM*
SMILES | POLK inh | Pol beta inh | POLH inh | L3MBTL1 block | APEX1 inh | POLI inh
C[N+]1(CC(=O)NNc2c3ccccc3nc3ccccc23)CCOCC1 | / | 25.1µM* | / | -5.3% | ? | /
COc1ccc(CCNC(=O)c2cc3c(=O)n4ccccc4nc3n(C3CCCCC3)c2=N)cc1 | 1.6% | -0.1% | -10.7% | / | -5.3% | 17.3%
O=C(CSc1nnc(NC(=O)C2CC(=O)N(c3ccccc3)C2)s1)NCc1ccco1 (configuration not stated) | ? | 89.1µM* | ? | / | -9.3% | 50.1µM*
Cc1ccc(/C=N/Nc2nncn2N)cc1 | -2.2% | 8.8% | -6.1% | / | 6.3% | 0.891µM*
CCOC(=O)C1=C(c2ccccc2)N=c2s/c(=C\c3ccco3)c(=O)n2C1c1cccs1 (configuration not stated) | ? | 10µM* | 79.4µM* | 22.3% | -4.4% | 20µM*
COc1ccc(Cn2c3nc4ccccc4nc3c3c(=O)n(Cc4ccco4)cnc32)cc1 | / | 35.5µM* | / | / | ? | /
C[C@H](NC(=O)/C(C#N)=C/c1ccc(O)c(O)c1)c1ccccc1 | ? | 5.5%[57.1 µM] | 22.4µM* | / | ? | ?
COc1cc(CNc2ccc(O)cc2)cc(Br)c1OCc1ccccc1F | -36.4% | -29.1% | -17.1% | ? | -0.5% | 28.2µM*
Cc1ccc2nc(C)cc(SCC(=O)N/N=C/c3ccco3)c2c1 | -13.5% | 39.8µM* | 8.4% | / | 1.8% | -15.7%
C/C(=N\NC(=O)c1cc(O)ccc1O)c1cccc(NC(=O)c2ccc(Cl)cc2)c1 | 50.1µM* | 44.7µM* | 22.4µM* | / | -18.8% | 20µM*
COC(=O)CCCC1=CC2=CC(=O)C(C)(OC(=O)CCc3ccccc3)C(=O)C2=CO1 (configuration not stated) | ? | 56.2µM* | ? | / | -0.3% | ?
COc1ccc(C2CC(c3cccs3)=NN2C(=O)CSc2nc(=O)n3ccc(C)cc3n2)cc1 (configuration not stated) | -25.1% | / | ? | -8.5% | -16.6% | 22.4µM*
CCCC[C@]12Cc3ccccc3C(O1)c1c(cc(-c3ccccc3)oc1=O)O2 | / | 3.55µM* | / | / | 2.4%[12.4 µM] | /
CCN(CC)C(=O)c1[nH]cnc1C(=O)Nc1ccccc1F | / | / | -14.9% | / | / | /
O=[N+]([O-])c1ccc(-c2csc(Nc3ccccc3)n2)cc1 | 4.1% | / | / | / | / | 25.0%
O=C1c2ccccc2C(=O)N1c1cccc(-c2csc(Nc3ccc4c(c3)OCO4)n2)c1 | / | 28.2µM* | / | -29.5% | -8.8% | /
CCOc1cc(/C=C2\C(=N)N3N=C(N4CCCCC4)SC3=NC2=O)ccc1OC(=O)c1ccco1 | -28.3% | ? | ? | -7.8% | 18.1% | ?
Cc1cc(C)nc(NS(=O)(=O)c2ccc(N3C(=O)C4CC=C(Cl)CC4C3=O)cc2)n1 (configuration not stated) | 2.3% | 10.0% | -20.5% | -9.3% | -4.3% | -4.0%
CCOc1ccccc1-c1nc(-c2ccc(NC(=O)Cc3ccc(OC)cc3)cc2)no1 | -21.2% | 31.6µM* | ? | 3.5% | -0.4% | ?
CCc1ccc(OS(=O)(=O)c2cn(C)c(=O)n(C)c2=O)cc1 | -2.3% | -27.1% | -21.2% | -4.1% | 0.7% | 146.9%
N#Cc1c(-c2ccccc2)cc(-c2ccccc2)nc1SCC(=O)NCC(=O)O | -5.3% | 50.1µM* | -9.4% | 8.3% | 1.1% | 6.1%
CCC(=O)Nc1ccc(NC(=S)NC(=O)/C=C/c2ccccc2)cc1 | -27.0% | 10µM* | ? | 0.8% | 23.5% | ?
